Screening data deposited in PubChem BioAssay by National Center for Advancing Translational Sciences (NCATS).
Compounds with a hit are over-represented: about 19% of the library has one in this group of screens.
RORgamma inh = inhibitors of mouse ROR gamma transcriptional activity; P51450; Drosophila S2 Gal4-RORgamma UAS-luciferase reporter, 20 h; Potency, µM (highest dose often 53.6 µM), for inactives: top-dose activity change, negative = inhibition, most hits filed as inhibitors; 310,000 tested, 5.4% active; AID 2551; note: nearly all actives have a fitted effect of over 60% in size
Target sequence (P51450 whole entry, looked up, the tested form may be a part): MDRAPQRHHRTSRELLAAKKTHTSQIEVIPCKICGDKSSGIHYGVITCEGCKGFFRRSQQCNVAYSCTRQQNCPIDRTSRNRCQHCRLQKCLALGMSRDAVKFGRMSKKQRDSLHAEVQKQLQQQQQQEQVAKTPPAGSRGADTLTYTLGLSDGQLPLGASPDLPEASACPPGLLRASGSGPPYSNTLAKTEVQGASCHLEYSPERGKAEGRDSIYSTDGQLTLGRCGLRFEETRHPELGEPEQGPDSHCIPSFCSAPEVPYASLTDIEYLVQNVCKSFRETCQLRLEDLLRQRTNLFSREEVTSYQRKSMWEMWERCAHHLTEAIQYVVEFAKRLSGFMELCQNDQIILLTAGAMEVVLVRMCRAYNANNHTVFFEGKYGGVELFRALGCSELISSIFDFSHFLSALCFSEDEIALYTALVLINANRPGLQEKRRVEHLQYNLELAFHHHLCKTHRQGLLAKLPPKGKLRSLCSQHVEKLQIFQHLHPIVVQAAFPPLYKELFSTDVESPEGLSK
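A Gal4/UAS one-hybrid system in insect cells: metallothionein-promoter Gal4–ROR gamma fusion plus Photinus luciferase reporter. Copper sulfate 700 uM final, 20 hr ambient incubation, luminescent detection after 10 min with reagent.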
TDP1 cell noCPT = qHTS for Inhibitors of human tyrosyl-DNA phosphodiesterase 1 (TDP1): qHTS in cells in absence of CPT; DT40 Tdp1-/- hTDP1 cells, no CPT, ATP luminescence, 48 h; Potency, µM (doses to about 46.2 µM), without a hit: top-dose activity change, negative = growth inhibition, most hits filed as inhibitors; 420,000 tested, 15% active; note: nearly all actives have a fitted effect of over 55% in size
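DT40 Tdp1-/-;hTDP1 cells, no CPT (DMSO vehicle only), 400 cells/well; compounds pin-transferred; ≥48 hr, 37 °C; CellTiter-Glo 30 min RT dark, luminescence read.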
TDP1 cell CPT = DT40-hTDP1 cell growth loss with CPT; chicken DT40 Tdp1-/-;hTDP1 cells + 20 nM CPT, ATP luminescence, 48 h; Potency, µM (top dose mostly 46.2 µM), for the others: at the top dose activity change, negative = growth inhibition, most hits filed as inhibitors; 420,000 tested, 12% active; AID 686979; note: nearly all actives have a fitted effect of over 55% in size
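Chicken DT40 Tdp1-/- cells stably complemented with human TDP1 were seeded at 400 cells/well in medium containing 20 nM camptothecin, exposed to pin-transferred compounds, and grown at 37 °C for at least 48 hr. Viability was read as ATP luminescence.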
VP16 counter = Gal4-VP16 reporter inhibition counter-screen | Drosophila S2 Gal4-VP16 UAS-luciferase, luminescence, 20 h | Potency, µM (top dose mostly 53.6 µM), without a hit: at the top dose activity, negative = inhibition, actives largely listed as inhibitors | 310,000 tested, 3.5% active | AID 2546;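 note: Gal4-VP16 expression switched on by copper sulfate through the metallothionein promoter; nearly all actives have a fitted effect of over 50% in size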
TDP1 block = blocks human tyrosyl-DNA phosphodiesterase 1. Potency, µM (top dose mostly 130 µM), without a hit: at the highest dose activity change, negative = inhibition, usual class: inhibitors. Q9NUW8. AID 485290. 350,000 tested, 0.28% active. recombinant TDP1, AlphaScreen DNA substrate cleavage; note: nearly all actives have a fitted effect of over 40% in size
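Tdp1 1 nM final; 15 min RT w/ cpd; substrate 15 nM, 5 min; beads 10 ug/ml, 10 min; AlphaScreen read. Neg ctrl: no enzyme.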
The depositor's hits bear a star; ? = inconclusive; / = not tested or not shown; [ ] = dose if it differs, or a comment. Calls come from the whole dose curve; as a rule, active = well fitted curve in the direction sought with a large enough effect; inconclusive = small, poorly fitted or top-dose-only effect, or another doubt; inactive = no such curve, though single readings can be large; an effect the other way counts as inactive or inconclusive. % is set by controls: 0 for no effect and ±100 for the full control effect; potency is the fitted concentration of half-maximal effect.

SMILES | RORgamma inh | TDP1 cell noCPT | TDP1 cell CPT | VP16 counter | TDP1 block
O=C(NCc1nc2ccccc2[nH]1)C1=C[C@@H](c2ccc(Br)cc2)C[C@@H](OCCCCO)O1 | -3.2% | ? | -22.6% | 9.3% | 5.1%
CCn1c(C(=O)N2CCC(C(=O)NCCCSC3CCCCC3)CC2)cc2sccc21 | -59.9% | 18.4µM* | ? | 14.1µM* | 4.9%
C/C(=N\NC(=O)c1cccs1)c1ccncc1 | -7.0% | 14.5% | -0.1% | 17.1% | /
O=C(N/N=C/c1cc([N+](=O)[O-])ccc1O)c1ccc(COc2ccc3c(c2)CCC3)o1 | 2.24µM* | 3.26µM* | 2.59µM* | 1.41µM* | ?
CCOc1cc(NC(=S)Nc2ccc(Cl)cc2)c(OCC)cc1NC(C)=O | 11.2µM* | ? | -28.3% | ? | -3.7%
CCc1nc2c(OCCC3CCCCC3)cccn2c1N(C)C(=O)C(C)C | / | ? | 13µM* | / | /
O=C(/C=C/c1ccc2c(c1)OCO2)NCC1CCCO1 (stereo not given) | 7.1% | -2.1% | 6.2% | 7.2% | 1.3%
CC(=O)Nc1cccc(-c2ccnc3c2CC(C(=O)Nc2ccc(C(C)C)cc2)O3)c1 (stereo not given) | / | 11.6µM* | 20.6µM* | / | /
Cc1ccc(NS(=O)(=O)c2ccc(-c3cc(C)no3)cc2)c(Br)c1 | / | 8.2µM* | 11.6µM* | / | 5.6%
CN(C)CC(=O)N[C@@H]1CC[C@@H](CCNS(=O)(=O)c2ccccc2)O[C@@H]1CO | / | -2.7% | 5.0% | / | /
COc1ccc(S(=O)(=O)N2CCN(C)CC2)cc1NC(=O)c1ccccc1F | -21.1% | ? | -0.1% | -1.8% | 4.5%
Cc1ccc(Nc2nc(N3CCOCC3)c3ccccc3n2)cc1 | 23.2% | 20.6µM* | 20.6µM* | ? | 3.0%
COc1ccccc1Cn1cc(C(=O)c2ccc(C)cc2)c(=O)c2cc3c(cc21)OCCO3 | / | 20.6µM* | 14.6µM* | / | 0.0%
Cc1cccc(NC(=O)NCCOCCn2c(=O)oc3ccccc32)c1C | / | -27.0% | ? | / | 4.7%
c1csc(C2CCCN2c2nc3nonc3nc2NC2CC2)n1 (stereo not given) | 5.01µM* | 3.9% | 5.1% | 10µM* | 5.6%
Cc1ccc(-n2c(C)cc(C(=O)COC(=O)C3=NNC(=O)CC3)c2C)cc1 | 17.5% | ? | 16.4µM* | 3.7% | 7.6%
CCCCCCn1c(=O)n2n(c1=O)C[C@]1(OC(=O)Nc3cccs3)CN(S(=O)(=O)c3ccc(C)cc3)C[C@]1(O)C2 | / | 13µM* | 20.6µM* | / | /
O=C(COc1ccc(Cl)cc1Cl)NC(=S)N1CCCc2ccccc21 | ? | 20.6µM* | ? | ? | -7.5%
CCC1CN(CCC(=O)NC2CCOC(C)(C)C2)Cc2cc(OC)ccc2O1 (stereo not given) | / | -5.4% | 3.6%[9.04 µM] | / | /
CCOc1ccc(S(=O)(=O)N2CCCC(C(=O)NCc3ccco3)C2)cc1 (stereo not given) | 20.4% | -11.7% | 0.1% | 0.7% | 1.2%
NS(=O)(=O)c1ccc(NCc2c(F)cccc2Cl)cc1 | ? | ? | -21.2% | 6.3% | -5.8%
CCOc1ccc(NC(=O)c2c(NCc3cccnc3)sc3c2CCC(C)C3)cc1 (stereo not given) | / | 14.6µM* | 14.6µM* | / | 6.6%
COc1cccc(C(=O)NCCNC(=O)c2ccc(C)nc2)c1 | 8.6% | -1.7% | 2.5% | 0.4% | 6.3%
COc1ccc(CN(C)C(=O)c2cccc(S(=O)(=O)N3CCCc4ccccc43)c2)c(OC)c1OC | / | 20.6µM* | 18.4µM* | / | /
Cn1cnc2c(oc3ccccc32)c1=O | / | 2.6% | 17.0% | / | /
SMILES | RORgamma inh | TDP1 cell noCPT | TDP1 cell CPT | VP16 counter | TDP1 block
COc1ccc(Br)cc1C1NC(c2ccc3c(c2)OCO3)=CC(c2ccccc2O)N1 (stereo not given) | / | 10µM* | ? | / | 1.6%
COC(=O)c1cccc(C#CC(NP(=O)(c2ccccc2)c2ccccc2)c2ccccc2)c1 (stereo not given) | 0.7% | ? | 25.9µM* | 11.1% | 12.3%
O=C(CNC(=O)C1CCCCC1)OCC(=O)c1ccc(Cl)s1 | 5.0% | -20.2% | 2.9% | -6.5% | 4.6%
CCOc1ccc(N2C(=O)/C(=C\c3ccccc3OC)S(=O)(=O)C2c2cccc([N+](=O)[O-])c2)cc1 (stereo not given) | 11.6% | 16.4µM* | 14.6µM* | -6.5% | 2.7%
COC(=O)[C@]1(Cc2ccccc2)N[C@H](CN(C)C(=O)C2CCCCC2)[C@@H]2C(=O)N(Cc3ccccc3)C(=O)[C@@H]21 | / | 16.4µM* | 20.6µM* | / | 1.4%
Cc1ccc(Cn2nnc3c(=O)[nH]c(C4CCCN(S(=O)(=O)c5ccccc5F)C4)nc32)cc1 (stereo not given) | 0.7% | -22.7% | -19.5% | -13.8% | /
COc1cc2cc(CNc3ccccc3)c(=O)n(CC(=O)Nc3cccc(Cl)c3C)c2cc1OC | / | / | / | / | 5.6%
CC(=O)Nc1ccc(N2CCOCC2)c([N+](=O)[O-])c1 | -24.4% | -13.9% | -0.5% | -4.8% | 1.8%
C=C(C)CSc1nc2ccccc2[nH]1 | 4.1% | -24.6% | -19.3% | -1.3% | -1.3%
CC(C)c1ccc(CNc2nnnn2C)cc1 | -39.8% | 3.6% | 1.5% | 0.0% | 2.5%
COc1ccc(C(=O)N2CCCC2(C)C(=O)O)cc1C(F)(F)F (stereo not given) | / | -0.9% | -17.6% | / | /
O=C(NCc1cccnc1)c1ccc([N+](=O)[O-])cc1 | -20.3% | 6.5% | 3.8% | -8.7% | -3.6%
CC(C)CCNC(=O)C(c1ccc(O)cc1)N(Cc1cccs1)C(=O)C1COc2ccccc2O1 (stereo not given) | 8.0%[10 µM] | 16.4µM* | 23.1µM* | -8.3% | 0.0%
CCCNC(=O)C(Cc1ccccc1)NC(=O)c1ccc(C(F)(F)F)cc1 (stereo not given) | / | ? | -28.0% | / | -0.4%
Cc1ccc(S(=O)(=O)NCCC(=O)NCCCSc2ccccc2)cc1 | / | -25.6% | -26.7% | / | 0.9%
CCc1ccc2oc(=O)cc(CN3CCN(c4ccc(F)cc4)CC3)c2c1 | -2.6% | 16.4µM* | ? | 0.1% | 4.8%
C/C(=N\NC(=O)c1ccc(OC2OCCOC2Oc2ccc(C(=O)N/N=C(\C)c3ccncc3)cc2)cc1)c1ccncc1 (stereo not given) | ? | 7.31µM* | 6.51µM* | ? | -1.2%
Cc1nc(SCC(=O)NCC2CCCO2)c2c3c(sc2n1)CCCC3 (stereo not given) | 3.55µM* | ? | ? | 12.6µM* | 14.5%
S=C(NCCCN1CCOCC1)NN=C1c2ccccc2-c2ccccc21 | / | 5.8µM* | 5.8µM* | / | /
